Measured values reported in the supplement of paper PMC6555819.

Legend:
Assay in all cases: PBM binding z-score (relative to random genomic background probes); higher = stronger binding; sequences stand for … in GC…GCGATTGACAGCGTAGAATGAAGG
[1] = system: PPARg:RXRa DBDmut IVT, anti-RXR (DBD mutation: RXRa K156A/R161A, NR concentration 270 nM, RXRa partner concentration 90 nM)
Summary of the method: (§1)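 Antibodies against each partner of ligand-free nuclear receptor dimers (one per run) detected binding on custom Agilent 4×180K protein-binding microarrays after 1 h incubation. The double-stranded probes had 34-nt variable regions carrying direct-repeat seeds, single-nucleotide variants, half-site ablations and random human genomic background sequences. Binding z-scores, from regression-normalized fluorescence, use the random background probes as reference.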

[2] = system: PPARg:RXRa IVT, anti-PPARg (NR concentration 270 nM, RXRa partner concentration 90 nM)
Summary of the method: as §1

[3] = system: PPARg DBDmut:RXRa IVT, anti-PPARg (DBD mutation: PPARg1 K132A/R137A, NR concentration 270 nM, RXRa partner concentration 90 nM)
Summary of the method: as §1

[4] = system: PPARg DBDmut IVT, anti-PPARg (DBD mutation: PPARg1 K132A/R137A, NR concentration 270 nM)
Summary of the method: as §1

[5] = system: PPARg homodimer (NR concentration 180 nM)
Summary of the method: as §1

[6] = system: PXR:RXRa (NR concentration 270 nM, RXRa partner concentration 90 nM)
Summary of the method: as §1

[7] = system: PXR homodimer (NR concentration 270 nM)
Summary of the method: as §1

[8] = system: RARa:RXR (NR concentration 270 nM, RXRa partner concentration 90 nM)
Summary of the method: as §1

[9] = system: RARa homodimer (NR concentration 270 nM)
Summary of the method: as §1

[10] = system: RARb:RXRa (NR concentration 270 nM, RXRa partner concentration 90 nM)
Summary of the method: as §1

Sequence	PBM binding z-score [1]	PBM binding z-score [2]	PBM binding z-score [3]	PBM binding z-score [4]	PBM binding z-score [5]	PBM binding z-score [6]	PBM binding z-score [7]	PBM binding z-score [8]	PBM binding z-score [9]	PBM binding z-score [10]
GCGACTAGGGCATCAGCAGGTTACCATAACTTAA	4.76	3.7	-0.562	-0.523	0.128	-0.0606	-0.519	0.482	-0.519	1.13
AGGACGAGGGCACGCTGAGTTGATAGCAGAGTAG	2.52	2.08	-0.0685	-0.533	0.511	1.31	0.265	0.618	-0.58	2.68
GATACAGGGCCAAGGCCAGAGTACGCGTATTGAT	-0.255	-0.178	-0.899	-1.53	-0.373	-0.55	-0.406	-0.762	-0.587	0.946
TCTTGTAGATCTATAGAGGTTAAGAAAGTGCGCT	1.2	0.683	0.144	0.174	0.213	2.66	-0.0488	1.63	0.178	0.906
GGAATGAGGGCAAGTTGATAGCAGAGTTTGATGG	4.98	3.82	1.16	-0.0155	1.37	1.05	1.87	0.695	0.0185	2.64
TCTAGTTGGTCACGGAGGTCTCACACGACGGGTA	2.19	2.67	0.65	1.23	1.03	0.478	-0.307	0.619	-0.249	1.91
ATCTCTAGGTAACTAGTTCAGTGAAAGAGAGGAC	2.81	2.6	1.49	0.893	0.154	0.527	0.481	0.382	0.388	0.464
TTACCAAGGTGAAGGTCGTTGACCCCTCTGTAGA	1.51	3.73	-0.0772	-0.567	2.99	4.73	0.313	5.73	0.145	2.87
CGTCCAAGGTCAAACGTCAGTGAAGAGATGACGG	4.12	4.1	0.591	-0.466	2.61	4.43	0.834	5.04	0.465	5.22
CCGACTGGGGCATAAGGTTACCCTAAGCCAGCCC	2.4	2.69	-0.367	-1.53	-0.0921	0.213	-0.708	1.1	-0.511	1.26
TTACCAATGTGAAAGGTCGTTGATGCACGCCTTG	0.0484	2.32	0.0698	0.235	1.33	2.76	0.663	3.27	0.219	1.74
TCTCGGAGGACACGAAAGGTTAGAGCTCGACATC	1.49	0.57	-0.609	-0.116	0.402	0.853	-0.519	1.52	0.215	2.48
TAGCCTAGGTCAGATCGGGCCAGTACACGCTATA	0.552	1.62	-0.751	-0.825	0.487	1.33	-0.37	0.937	-0.817	3.22
CCTTACGGGTCACGAGGTTAAAGCACGACGAGCG	3.53	5.39	0.774	0.583	4.94	4.93	0.408	6.28	1.03	4.76
ATTTCTAGGTAAGACTCAGTTCAGTGAAGAACGC	4.54	2.6	1.64	1.76	1.66	1.39	1.8	0.607	2.29	0.674
GCAGACAGGTGAAACGCCGGTAACTCAGGGTGGC	0.72	0.227	-0.163	-1.53	-0.427	-0.468	-0.822	0.0984	-1.03	0.606
GGAACGAGGGCAAAGTTGCTAGCATCTGTCGACG	3.98	3.83	0.283	0.105	0.354	0.708	-0.31	0.566	-1.12	2.38
CAAACTAGGTCACCGGAAGGTCCAAGTCCGCATG	8.74	8.78	2.63	2.9	2.36	2.43	-0.0607	3.18	1.11	4.39
CCGAGTAGGTTACGGGGCATTCAGGCAACGGTGA	3.97	4.11	-0.288	-0.815	0.551	0.0878	-0.35	0.636	-0.584	1.5

Sequence	PBM binding z-score [1]	PBM binding z-score [2]	PBM binding z-score [3]	PBM binding z-score [4]	PBM binding z-score [5]	PBM binding z-score [6]	PBM binding z-score [7]	PBM binding z-score [8]	PBM binding z-score [9]	PBM binding z-score [10]
CCTTACGGGTAAAGGTTATAGCACGGGTGGTACG	-0.138	1.7	-0.079	-0.348	1.08	1.1	0.1	2.04	0.398	1.82
TAAACAGGGTCAAAGGCCAGAGTACGAATGTCGA	3.53	5.43	2.69	2.41	3.24	4.51	0.672	6.19	0.87	4.33
ATATGTAAGTTAGCTGGGGTCATTCAGACTAGGC	0.965	1.4	0.49	0.596	1.64	5.82	6.58	5.31	0.998	2.47
CCTCGGAGGACAACAGGAGGTCAGACCTGCCAGA	0.294	0.546	-0.564	-0.997	1.43	2.11	0.241	2.19	0.183	2.89
CGAACGAGGGCATGAGTTGATAGGAAATGCCGAT	2.5	1.68	-1.02	-0.376	0.547	0.35	0.349	0.4	-0.46	1.88
ATATGTAGGTTAAGGGTCATTCCGGTTGGTTCGC	7.18	7.95	2.74	3.31	3.95	5.32	1.33	5.86	1.66	3.58
TGAATGAGGTCATAAGATCAGGGAACGTTGCAAA	4.55	5.82	2.51	1.96	1.71	4.37	0.734	5.17	0.421	4.55
AGAACGAGGTCAATGAGTTGATAGCACGGGTGGC	5.59	5.76	1.71	0.861	3.64	5.72	8.63	5.14	0.929	4.89
CCTAGCAGGCCAATCTGGGTCACTCATGGCTTGA	4.04	4.89	-0.176	-0.808	0.139	0.641	-0.181	0.915	-0.68	1.44
CGTCCAAGGTCAATGCTATGTCAGTGAAAGCATT	2.87	3.43	-0.154	0.266	2.06	3.61	0.424	3.88	0.262	5.07
CCTACTGGGCCACGAAAGGTCATGGATTCAGTGA	5.9	6.03	-0.103	-0.148	3.03	5.15	0.707	5.48	1.81	4.27
CGTCCAAGGTCAGAGAGGTCCGTGAATGCCGAGT	2.12	2.18	-0.282	-0.705	1.61	3.03	1.11	2.98	0.291	4.67
CCTAGCAGGCCAACCTGGGTCACTCAAGGCTTGA	1.14	1.46	-0.885	-0.95	0.425	1.46	-0.576	1.44	0.141	1.96
ATCTCTAGATAAGACTCAGTTCAGTGAAGAACGC	-0.453	-0.237	-0.428	1.1	-0.287	0.428	0.883	-0.0778	0.631	-0.306
CCTAACGGGTCAAGGTTATAGCACGGGTGGTACG	0.873	2.74	-0.204	-0.102	2.32	2.84	0.496	3.76	1.14	3.9
CCGACTAGGGCAGAAAGGTTACCATACCATCCGG	2.95	2.6	-0.185	-0.946	1.12	1.24	-0.00781	1.86	0.161	2.24
CCTAGCAGGACAGGGTCACTCAAGCATTTCGCTT	0.172	1.08	-2.12	-1.5	1.08	2.84	0.281	3.62	0.381	2.57
AGTGAAAGTTCACTAGGTAACGTAAGATTCAGCT	2.6	4.86	1.41	0.57	2.04	3.61	2	3.07	0.607	4.44
CCTTACGGGTAACTGACAGGTTATAGCATTTGGA	1.03	0.095	-0.022	-0.575	0.529	0.109	-0.252	0.585	0.214	0.274
